High-throughput results as filed in PubChem.
A selection: hits, their analogues and other compounds. The true share with any hit is near 3.3%.
SARS PLpro yeast – SARS-CoV PLP inhibition in yeast | S. cerevisiae expressing SARS-CoV PLpro, growth rescue | 330,000 tested, 0.19% active | Potency, µM (doses to about 32.9 µM), without a hit: top-dose activity, positive = growth rescue, most hits filed as activators; calls by dose curve; also: 0% is about no effect; nearly all actives have a fitted effect of over 55% in size
AmpC inh detg – blocks E. coli AmpC beta-lactamase in detergent assay | 370,000 tested, 0.041% active | Potency, µM (series often up to 114 µM), without a hit: at the top dose activity change, negative = inhibition, hits mostly inhibitors | AID 485294 | P00811 | AmpC hydrolysis of nitrocefin, absorbance 480 nm, 0.01% Triton;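 also: 0% = no-compound wells and -100% = no-enzyme wells; nearly all actives have a fitted effect of over 25% in size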
Target sequence (P00811 whole entry, looked up): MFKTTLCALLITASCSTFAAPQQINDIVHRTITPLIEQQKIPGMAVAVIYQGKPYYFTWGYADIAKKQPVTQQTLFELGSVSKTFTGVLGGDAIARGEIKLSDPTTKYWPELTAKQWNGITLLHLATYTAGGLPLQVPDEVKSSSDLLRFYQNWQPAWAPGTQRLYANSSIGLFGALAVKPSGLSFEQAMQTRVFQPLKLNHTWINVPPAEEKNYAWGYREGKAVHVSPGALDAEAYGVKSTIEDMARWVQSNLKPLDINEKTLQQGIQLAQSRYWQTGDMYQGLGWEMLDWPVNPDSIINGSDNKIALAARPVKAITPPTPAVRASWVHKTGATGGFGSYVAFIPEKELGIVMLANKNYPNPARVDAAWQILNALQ
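AmpC (5.3 nM in the dispensed reagent) in 20 mM phosphate pH 7.0 with 0.01% (detergent screen) or 0.0001% Triton X-100 was preincubated with compounds for 15 min at room temperature. Nitrocefin was then added from an 800 uM solution, and hydrolysis was followed at 480 nm.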
TbPYK inhibitor – T. brucei pyruvate kinase inhibition. Q57TT1. TbPYK enzyme, Kinase-Glo Plus ATP luminescence, 45 min. Potency, µM (doses to about 76.8 µM), without a hit: at the top dose activity, negative = inhibition, usual class: inhibitors. 410,000 tested, 0.12% active. AID 624173; also: % is scaled to controls: 0 for no effect and ±100 for the full control effect; nearly all actives have a fitted effect of over 50% in size
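Luminescent Kinase-Glo Plus end-point after 45 min room-temperature reaction of T. brucei pyruvate kinase started with 130 uM ADP (final). Buffer TEA 50 mM pH 7.2 with KCl, MgCl2, BSA, Tween-20; titration-based qHTS with fitted concentration-effect curves.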
AmpC inh no detg – AmpC beta-lactamase inhibition without detergent. AmpC nitrocefin hydrolysis, absorbance 480 nm, 0.0001% Triton. Potency, µM (highest dose often 57.1 µM), for the others: at the top dose activity change, negative = inhibition, actives largely listed as inhibitors. 330,000 tested, 0.52% active;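 also: plate controls were no compound for no effect and no enzyme for full effect; nearly all actives have a fitted effect of over 20% in size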
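AmpC (5.3 nM in the dispensed reagent) in 20 mM phosphate pH 7.0 with 0.01% (detergent screen) or 0.0001% Triton X-100 was preincubated with compounds for 15 min at room temperature. Nitrocefin was then added from an 800 uM solution, and hydrolysis was followed at 480 nm.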
RE007 growth inh – less growth of the S. pombe RE007 Vpr strain; S. pombe RE007 Vpr strain, BacTiter-Glo ATP luminescence, 24 h; Potency, µM (top dose mostly 92.2 µM), without a hit: at the top dose activity change, negative = less growth, usual class: inhibitors; 360,000 tested, 0.21% active; active = well fitted falling curve with a large enough effect; inconclusive = small, poorly fitted or top-dose-only effect; inactive = no such curve, though single readings can be large or run the other way; also: % is scaled to controls: 0 for no effect and ±100 for the full control effect; nearly all actives have a fitted effect of over 50% in size
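Fission yeast strain RE007, carrying one chromosomally integrated HIV-1 vpr copy, was seeded at OD 0.01 in PMG+AL medium with 23 nL pinned compound. After 24 h at 30 °C and 99% humidity, viability was read by BacTiter-Glo luminescence.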
Sm TGR block – blocks Schistosoma mansoni thioredoxin glutathione reductase | Q962Y6 | purified TGR, DTNB reduction, TNB absorbance 405 nm | Potency, µM (top dose mostly 114 µM), for the others: at the top dose activity change, negative = inhibition, most hits filed as inhibitors | 360,000 tested, 3% active; also: % is scaled to controls: 0 for no effect and ±100 for the full control effect; nearly all actives have a fitted effect of over 60% in size
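TGR 20 nM + NADPH 100 uM (dispensed conc.), cpd preinc 15 min RT; start with NADPH (500 uM addition) then DTNB (15 mM addition). Kinetic TNB absorbance, 405 nm filter. Four-parameter Hill fit across titration.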
* marks the source's active call; other numbers are inactive results; ? = inconclusive; nt = no result given. Unless noted, calls follow the shape of the dose curve; as a rule, active = well fitted curve in the direction sought with a large enough effect; inconclusive = small, poorly fitted or top-dose-only effect, or another doubt; inactive = no such curve, though single readings can be large; an effect the other way counts as inactive or inconclusive. Potency is read from the fitted curve at half-maximal effect.

SMILES	SARS PLpro yeast	AmpC inh detg	TbPYK inhibitor	AmpC inh no detg	RE007 growth inh	Sm TGR block
C=CCN(CC=C)S(=O)(=O)c1ccc(NC(=S)NC(=O)c2ccc(-c3ccccc3)cc2)cc1	0%	-1%	4%	-23%	2%	-6%
Cc1ccc(S(=O)(=O)C(CNC(=O)c2ccc(F)c(F)c2)c2ccco2)cc1 (stereo not drawn)	nt	-1%	1%	nt	nt	-25%
Cc1nnc(NC(=O)CSc2nc3[nH]ncc3c(=O)[nH]2)s1	1%	3%	1%	-11%	-11%	45µM*
CN1C(=O)C(=Cc2ccc(N3CCCCC3)o2)C(=O)N(C)C1=S	2%	-11%	-14%	11%	19%	-58%
CC(C)CC(=O)NCC(c1ccc2c(c1)OCO2)N1CCN(c2ccccc2)CC1 (stereo not drawn)	nt	4%	-8%	nt	nt	37%
CSc1ccc(C2C(C#N)=C(N)N(c3ccccc3)C3=C2C(=O)CCC3)cc1 (stereo not drawn)	1%	?	1%	-48%	2%	0%
CC1(OC(=O)CCc2ccccc2)C(=O)C=C2C=C(c3ccsc3)OC=C2C1=O (stereo not drawn)	1%	-1%	nt	28µM*	nt	?
O=C(CC1C(=O)NCCN1Cc1ccc(Cl)c(F)c1)NCC1CCOCC1 (stereo not drawn)	-1%	-7%	-3%	22%	4%	40µM*
CC(NC(=O)c1ccccc1)c1nc2ccccc2n1Cc1ccccc1F (stereo not drawn)	10%	7%	nt	36%	nt	34%
CC(C)C[C@@H](CSc1ccc(Br)cc1)N1CCN(CC(C)C)CCC1=O	-1%	-6%	1%	76%	-28%	?
c1ccc2c(c1)CCCN2Cc1nnnn1C1CCCC1	4%	-14%	-5%	-2%	1%	6%
CCCCCCCC(=O)CC[C@H]1[C@@H](C/C=C/CCCC(=O)OC(C)C)[C@@H](O)C[C@H]1O	nt	nt	-8%	nt	nt	nt
Cc1ccc2ccc(C(Nc3ccccn3)c3ccccc3)c(O)c2n1 (stereo not drawn)	11µM*	?	-5%	-22%	-4%	2.8µM*
CCC(C)S(=O)(=O)c1oc(-c2cccs2)nc1S(=O)(=O)c1ccccc1 (stereo not drawn)	nt	-5%	1%	nt	nt	0.71µM*
N#CC1=C2SCN(C3CCCCC3)CN2C(=O)CC1c1ccc(F)cc1 (stereo not drawn)	nt	-2%	?	nt	nt	3.5µM*
COc1cccc(NC(=O)CSc2nnc(-c3ccco3)c(-c3ccco3)n2)c1	-4%	-9%	?	-55%	7%	2.8µM*
O=C(CSc1cccc2cccnc12)N1CCCC1	-7%	-2%	?	-16%	45µM*	2%
O=C(Oc1cc(=O)oc2c1c(=O)n1c3c(cccc23)CC1)c1ccccc1	1%	1%	-1%	-10%	?	10µM*
Cc1onc(-c2ccccc2)c1C(=O)N[C@@H]1C(=O)N2[C@@H](C(=O)O)C(C)(C)S[C@@H]12	nt	nt	-10%	nt	nt	nt
Cc1ccc(C(CCN(Cc2ccccc2)C(=O)c2ccco2)c2ccco2)cc1 (stereo not drawn)	-12%	-9%	-14%	?	-9%	20µM*
Cc1ccc(-n2c(SCC(=O)Nc3ccc4c(c3)OCO4)nc3c([nH]c4ccccc43)c2=O)cc1	nt	6%	2%	nt	nt	1%
CCCCOc1ccc(CNC(=O)CN2CCSc3ccccc32)cc1	nt	1%	3%	nt	nt	-2%
